Laboratory results published in ChEMBL document CHEMBL1961873, “Compounds: GSK PKIS; Assays: Nanosyn kinase panel” (2012).

Legend:
[1] = target: T1, Serine/threonine-protein kinase TBK1 (Homo sapiens) (UniProt Q9UHD2); details: at 1 µM;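 also: values are mean inhibition of TBK1, screened as part of the GSK published kinase inhibitor set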
T1 sequence (whole entry): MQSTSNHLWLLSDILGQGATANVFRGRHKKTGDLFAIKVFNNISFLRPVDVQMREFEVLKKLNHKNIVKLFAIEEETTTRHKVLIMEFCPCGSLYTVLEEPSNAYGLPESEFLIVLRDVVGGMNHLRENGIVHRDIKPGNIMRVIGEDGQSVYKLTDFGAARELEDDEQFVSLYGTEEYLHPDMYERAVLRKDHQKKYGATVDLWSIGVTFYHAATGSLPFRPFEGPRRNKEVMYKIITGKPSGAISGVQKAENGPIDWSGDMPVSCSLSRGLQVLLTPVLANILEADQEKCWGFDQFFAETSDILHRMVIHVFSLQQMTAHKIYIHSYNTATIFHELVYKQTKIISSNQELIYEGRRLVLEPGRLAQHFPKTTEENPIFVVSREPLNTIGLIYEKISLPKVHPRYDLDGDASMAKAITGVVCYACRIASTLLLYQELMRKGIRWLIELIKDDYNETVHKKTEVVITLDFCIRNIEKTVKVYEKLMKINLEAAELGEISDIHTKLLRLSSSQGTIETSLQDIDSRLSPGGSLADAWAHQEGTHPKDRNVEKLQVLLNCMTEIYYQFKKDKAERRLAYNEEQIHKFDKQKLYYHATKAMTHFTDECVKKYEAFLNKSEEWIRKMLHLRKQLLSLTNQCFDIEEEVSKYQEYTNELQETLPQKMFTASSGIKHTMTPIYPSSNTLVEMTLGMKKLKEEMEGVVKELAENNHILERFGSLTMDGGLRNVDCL

[2] = target: T2, Testis-specific serine/threonine-protein kinase 1 (Homo sapiens) (UniProt Q9BXA7); details: at 0.1 µM
T2 sequence (whole entry): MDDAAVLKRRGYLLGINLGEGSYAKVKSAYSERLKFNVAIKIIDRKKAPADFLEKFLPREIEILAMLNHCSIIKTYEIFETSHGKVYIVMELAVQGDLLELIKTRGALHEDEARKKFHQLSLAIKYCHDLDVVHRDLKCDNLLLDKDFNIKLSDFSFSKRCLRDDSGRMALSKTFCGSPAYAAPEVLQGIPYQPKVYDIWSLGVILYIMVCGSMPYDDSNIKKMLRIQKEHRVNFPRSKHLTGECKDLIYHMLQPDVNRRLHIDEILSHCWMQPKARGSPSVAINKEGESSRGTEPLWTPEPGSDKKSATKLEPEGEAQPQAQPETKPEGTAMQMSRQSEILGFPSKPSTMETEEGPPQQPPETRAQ

[3] = target: T2, Testis-specific serine/threonine-protein kinase 1 (Homo sapiens); details: at 1 µM
[4] = target: T3, Testis-specific serine/threonine-protein kinase 2 (Homo sapiens) (UniProt Q96PF2); details: at 0.1 µM
T3 sequence (whole entry): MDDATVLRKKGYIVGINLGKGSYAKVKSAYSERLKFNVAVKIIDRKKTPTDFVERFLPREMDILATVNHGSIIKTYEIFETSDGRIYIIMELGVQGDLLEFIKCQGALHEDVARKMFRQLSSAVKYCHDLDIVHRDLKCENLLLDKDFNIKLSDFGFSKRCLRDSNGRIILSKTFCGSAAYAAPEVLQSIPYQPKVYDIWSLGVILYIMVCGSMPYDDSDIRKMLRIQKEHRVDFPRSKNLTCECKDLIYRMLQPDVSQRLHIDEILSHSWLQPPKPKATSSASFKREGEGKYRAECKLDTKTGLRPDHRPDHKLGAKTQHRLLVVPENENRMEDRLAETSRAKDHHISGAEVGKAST

[5] = target: T3, Testis-specific serine/threonine-protein kinase 2 (Homo sapiens); details: at 1 µM
[6] = target: Casein kinase I isoform alpha (Homo sapiens) (UniProt P48729); details: at 0.1 µM
[7] = target: Casein kinase I isoform alpha (Homo sapiens) (UniProt P48729); details: at 1 µM
[8] = target: Casein kinase I isoform gamma-1 (Homo sapiens) (UniProt Q9HCP0); details: at 0.1 µM
[9] = target: Casein kinase I isoform gamma-1 (Homo sapiens) (UniProt Q9HCP0); details: at 1 µM
[10] = target: Casein kinase I isoform gamma-2 (Homo sapiens) (UniProt P78368); details: at 0.1 µM
[11] = target: Casein kinase I isoform gamma-2 (Homo sapiens) (UniProt P78368); details: at 1 µM
[12] = target: Casein kinase I isoform gamma-3 (Homo sapiens) (UniProt Q9Y6M4); details: at 0.1 µM
[13] = target: Casein kinase I isoform gamma-3 (Homo sapiens) (UniProt Q9Y6M4); details: at 1 µM
[14] = target: Cyclin-dependent kinase 1 (Homo sapiens) (UniProt P06493); details: at 0.1 µM
[15] = target: Cyclin-dependent kinase 1 (Homo sapiens) (UniProt P06493); details: at 1 µM
[16] = target: Cyclin-dependent kinase 2 (Homo sapiens) (UniProt P24941); details: at 0.1 µM
[17] = target: Cyclin-dependent kinase 2 (Homo sapiens) (UniProt P24941); details: at 1 µM
[18] = target: Cyclin-dependent kinase 2 (Homo sapiens) (UniProt P24941); details: at 0.1 µM; remark: listed apart in the source
[19] = target: Cyclin-dependent kinase 2 (Homo sapiens) (UniProt P24941); details: at 1 µM; remark: listed apart in the source
[20] = target: CDK3/Cyclin E (Homo sapiens) (UniProt P24864+Q00526); details: at 0.1 µM;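 also: reported percentages are mean inhibition values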
Chain of CDK3/Cyclin E (Homo sapiens) (P24864 whole entry, looked up): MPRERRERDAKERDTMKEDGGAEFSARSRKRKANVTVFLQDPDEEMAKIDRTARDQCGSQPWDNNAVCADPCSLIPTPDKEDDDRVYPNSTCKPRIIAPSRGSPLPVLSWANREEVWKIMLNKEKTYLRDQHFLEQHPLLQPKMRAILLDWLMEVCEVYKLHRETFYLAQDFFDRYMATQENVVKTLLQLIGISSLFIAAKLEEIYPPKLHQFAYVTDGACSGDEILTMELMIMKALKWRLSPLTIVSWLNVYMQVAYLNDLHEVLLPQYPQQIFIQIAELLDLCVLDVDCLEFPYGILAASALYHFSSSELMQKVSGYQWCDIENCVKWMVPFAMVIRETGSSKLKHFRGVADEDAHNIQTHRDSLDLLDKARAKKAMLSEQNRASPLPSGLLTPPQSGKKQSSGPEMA
Chain of CDK3/Cyclin E (Homo sapiens) (Q00526 whole entry, looked up): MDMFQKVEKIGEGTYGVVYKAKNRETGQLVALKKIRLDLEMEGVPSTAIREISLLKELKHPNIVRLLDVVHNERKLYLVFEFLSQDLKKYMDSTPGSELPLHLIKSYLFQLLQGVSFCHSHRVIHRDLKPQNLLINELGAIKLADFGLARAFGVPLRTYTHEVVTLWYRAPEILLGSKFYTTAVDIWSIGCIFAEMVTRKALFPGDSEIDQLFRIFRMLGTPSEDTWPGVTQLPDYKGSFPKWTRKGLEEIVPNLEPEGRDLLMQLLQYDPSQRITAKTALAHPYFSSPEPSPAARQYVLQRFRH

Chain of Casein kinase I isoform alpha (Homo sapiens) (P48729 2-337 limits assumed): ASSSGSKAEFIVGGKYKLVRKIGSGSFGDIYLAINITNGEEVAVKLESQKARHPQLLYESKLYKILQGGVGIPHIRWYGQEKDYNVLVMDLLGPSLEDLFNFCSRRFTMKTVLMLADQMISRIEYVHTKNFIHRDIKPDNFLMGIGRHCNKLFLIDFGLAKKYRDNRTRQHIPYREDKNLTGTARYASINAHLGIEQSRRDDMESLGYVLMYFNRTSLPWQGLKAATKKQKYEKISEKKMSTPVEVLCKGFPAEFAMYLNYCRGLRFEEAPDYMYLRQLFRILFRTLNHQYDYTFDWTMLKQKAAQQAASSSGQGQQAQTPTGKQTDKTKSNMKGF
Chain of Casein kinase I isoform gamma-1 (Homo sapiens) (Q9HCP0 whole entry, looked up, canonical isoform): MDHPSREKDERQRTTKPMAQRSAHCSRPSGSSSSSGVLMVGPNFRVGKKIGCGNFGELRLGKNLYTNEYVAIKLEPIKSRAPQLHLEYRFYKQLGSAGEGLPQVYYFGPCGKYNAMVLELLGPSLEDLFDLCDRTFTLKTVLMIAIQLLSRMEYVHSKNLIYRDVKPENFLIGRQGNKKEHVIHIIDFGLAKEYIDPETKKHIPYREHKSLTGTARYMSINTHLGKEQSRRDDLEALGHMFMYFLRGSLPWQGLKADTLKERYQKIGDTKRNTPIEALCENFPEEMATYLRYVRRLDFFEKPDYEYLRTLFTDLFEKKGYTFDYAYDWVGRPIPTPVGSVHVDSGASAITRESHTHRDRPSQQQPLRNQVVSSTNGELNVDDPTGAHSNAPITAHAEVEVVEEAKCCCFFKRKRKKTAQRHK
Chain of Cyclin-dependent kinase 1 (Homo sapiens) (P06493 whole entry, looked up): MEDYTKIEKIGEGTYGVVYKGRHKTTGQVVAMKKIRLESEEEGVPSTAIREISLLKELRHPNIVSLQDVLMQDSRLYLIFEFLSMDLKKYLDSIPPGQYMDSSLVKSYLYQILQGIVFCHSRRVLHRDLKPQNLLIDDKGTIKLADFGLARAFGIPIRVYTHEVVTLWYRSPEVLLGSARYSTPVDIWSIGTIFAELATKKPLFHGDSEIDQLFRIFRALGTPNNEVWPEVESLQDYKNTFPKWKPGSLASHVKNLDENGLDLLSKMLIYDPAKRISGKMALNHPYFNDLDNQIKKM
Chain of Casein kinase I isoform gamma-3 (Homo sapiens) (Q9Y6M4 whole entry, looked up, canonical isoform): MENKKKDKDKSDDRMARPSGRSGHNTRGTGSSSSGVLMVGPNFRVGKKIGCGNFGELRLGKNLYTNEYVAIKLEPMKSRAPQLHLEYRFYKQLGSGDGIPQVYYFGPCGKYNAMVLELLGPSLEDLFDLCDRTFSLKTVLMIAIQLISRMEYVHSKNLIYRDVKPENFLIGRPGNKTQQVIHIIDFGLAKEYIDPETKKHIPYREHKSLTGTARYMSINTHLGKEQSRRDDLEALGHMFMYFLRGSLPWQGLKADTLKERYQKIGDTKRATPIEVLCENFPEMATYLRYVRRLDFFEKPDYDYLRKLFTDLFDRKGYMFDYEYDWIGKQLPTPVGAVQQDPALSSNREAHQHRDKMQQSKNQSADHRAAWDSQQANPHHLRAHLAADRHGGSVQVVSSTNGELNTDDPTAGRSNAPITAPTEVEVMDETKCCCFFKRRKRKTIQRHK
Chain of Casein kinase I isoform gamma-2 (Homo sapiens) (P78368 whole entry, looked up, canonical isoform): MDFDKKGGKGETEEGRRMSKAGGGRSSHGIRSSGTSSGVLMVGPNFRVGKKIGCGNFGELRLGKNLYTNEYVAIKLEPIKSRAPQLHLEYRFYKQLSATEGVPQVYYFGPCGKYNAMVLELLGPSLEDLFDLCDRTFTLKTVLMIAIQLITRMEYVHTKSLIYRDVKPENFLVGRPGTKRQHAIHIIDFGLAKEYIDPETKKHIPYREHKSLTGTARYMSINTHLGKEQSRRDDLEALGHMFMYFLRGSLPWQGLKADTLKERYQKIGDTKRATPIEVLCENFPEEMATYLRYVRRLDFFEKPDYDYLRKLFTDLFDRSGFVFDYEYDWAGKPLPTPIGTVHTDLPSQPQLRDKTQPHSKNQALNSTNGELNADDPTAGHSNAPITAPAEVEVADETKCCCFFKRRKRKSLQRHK

| Compound | inhibition [1] | inhibition [2] | inhibition [3] | inhibition [4] | inhibition [5] | inhibition [6] | inhibition [7] | inhibition [8] | inhibition [9] | inhibition [10] | inhibition [11] | inhibition [12] | inhibition [13] | inhibition [14] | inhibition [15] | inhibition [16] | inhibition [17] | inhibition [18] | inhibition [19] | inhibition [20] |
| --- | --- | --- | --- | --- | --- | --- | --- | --- | --- | --- | --- | --- | --- | --- | --- | --- | --- | --- | --- | --- |
| COc1cc2c(cc1Nc1nc(N3CCc4ccccc43)c3cc[nH]c3n1)N(C(=O)CN(C)C)CC2 | 5.19% | 10.2% | 19.2% | 9.19% | 13.6% | 6.69% | 2.45% | 1.43% | 3.55% | 0.72% | 2.57% | 0.55% | 4.52% | 0.08% | 1.02% | 0.42% | -1.8% | 1.6% | 1.6% | 0.81% |
| Fc1cccc(COc2ccc(Nc3ncnc4sc(-c5cccs5)cc34)cc2Cl)c1 | 2.3% | 0.6% | 1.28% | 0.22% | 0% | -0.37% | 2.33% | 0.39% | -0.08% | 0.42% | 0.26% | -0.15% | 0.1% | 0.75% | 1.12% | -0.17% | 1.85% | 3.98% | 2.92% | -0.06% |
| CCn1c(-c2nonc2N)nc2cnc(Oc3cccc(NC(=O)c4ccc(OCCN5CCOCC5)cc4)c3)cc21 | 7.42% | 24.3% | 72.8% | 2.29% | 3.44% | 0.67% | 1.31% | 3.07% | 2.93% | 2.55% | 3.09% | 1.57% | 1.58% | 0.45% | 3.69% | 2.58% | 7.1% | 2.65% | 5.1% | -0.07% |
| Cc1nnc(-c2ccc(C)c(-c3ccc(C(=O)Nc4cccc(C#N)c4)cc3)c2)o1 | 5% | 0.97% | 2.9% | 1.4% | 2.16% | 8.37% | 6.82% | 1.85% | 2.59% | 1.7% | 1.54% | 1.46% | 0.25% | 0.88% | 1.11% | 1.13% | 0.6% | 1.82% | 2.15% | 4.52% |
| NC(=O)c1ccc(-c2nc(-c3ccccn3)c(-c3ccc4c(c3)OCO4)[nH]2)cc1 | 2.25% | 2.68% | 0.88% | 1.76% | 0.84% | 13.1% | 48.5% | 1.97% | 4.22% | 1.5% | 3.29% | 1.05% | 5.91% | 0.26% | 2.49% |  |  |  |  | 3.35% |
| COc1ccc2cc(-c3c(-c4ccncc4)nc(-c4ccc([S+](C)[O-])cc4)n3C)ccc2c1 (stereo unspecified) | 3.63% | 3.26% | 1.1% | -0.32% | -0.74% | 1.18% | 3.66% | 3.32% | 2.97% | 2% | 2.6% | 1.16% | 3.28% | 0.99% | 2.01% | 1.21% | 1.86% | 3.23% | 3.44% | 4.02% |
| CCN1CCC(CC(=O)Nc2n[nH]c3nc(-c4cccs4)c(Br)cc23)CC1 | 1.1% | -1.56% | -1.9% | -1.62% | -1.24% | 0.63% | -0.71% | -2.56% | -1.74% | -1.74% | -0.99% | -2.3% | 0.47% | 0.69% | 5% | 0.61% | 6.41% | -0.6% | 5.24% | -0.39% |
